Measured values from PubChem BioAssay (NCATS).
Inconclusive results are not listed. Calls of active or inactive are those of the source. Unless noted, the call rests on the fitted dose curve; in most records, active means well fitted curve in the direction sought with a large enough effect; inconclusive means small, poorly fitted or top-dose-only effect, or another doubt; inactive means no such curve, though single readings can be large; an effect the other way counts as inactive or inconclusive.

Columns and labels:
[1] = molecular target: Aldehyde dehydrogenase, mitochondrial (Homo sapiens) (UniProt P05091); assay: qHTS for Inhibitors of the Aldehyde Dehydrogenase Family (ALDH2) Confirmatory screens (AID 2061303; active means well fitted inhibition curve with a large enough effect; title and protocol of this record describe different tests; further: nearly all actives have a fitted effect of over 45% in size; further: potency means the concentration at half of the fitted maximal effect)
[2] = qHTS for Inhibitors of the Aldehyde Dehydrogenase Family (ALDH1A2, ALDH1A3, ALDH2, ALDH3A1) (AID 2061307); further: nearly all actives have a fitted effect of over 50% in size; on Potency: test system not described further here; potency means the concentration at half of the fitted maximal effect
[3] = molecular target: Aldehyde dehydrogenase, mitochondrial (Homo sapiens) (UniProt P05091); assay: qHTS for Inhibitors of the Aldehyde Dehydrogenase Family (ALDH2) Primary screen (AID 2061308); further: nearly all actives have a fitted effect of over 55% in size; further: potency means the concentration at half of the fitted maximal effect
[4] = molecular target: Retinal dehydrogenase 2 (Homo sapiens) (UniProt O94788); assay: qHTS for Inhibitors of the Aldehyde Dehydrogenase Family (ALDH1A2) Confirmation screens (AID 2061314); further: nearly all actives have a fitted effect of over 65% in size
[5] = molecular target: Aldehyde dehydrogenase 1A1 (Homo sapiens) (UniProt P00352); assay: qHTS for Inhibitors of the Aldehyde Dehydrogenase Family (ALDH1A1) Confirmatory screens (AID 2061316); further: nearly all actives have a fitted effect of over 65% in size; further: potency means the concentration at half of the fitted maximal effect
[6] = molecular target: Retinaldehyde dehydrogenase 3 (Homo sapiens) (UniProt P47895); assay: qHTS for Inhibitors of the Aldehyde Dehydrogenase Family (ALDH1A3) Primary screen (AID 2061315)
[7] = molecular target: Retinaldehyde dehydrogenase 3 (Homo sapiens) (UniProt P47895); assay: qHTS for Inhibitors of the Aldehyde Dehydrogenase Family (ALDH1A3) Confirmatory screens (AID 2061311); further: nearly all actives have a fitted effect of over 60% in size
[8] = molecular target: Retinaldehyde dehydrogenase 3 (Homo sapiens) (UniProt P47895); assay: qHTS for Inhibitors of the Aldehyde Dehydrogenase Family (ALDH1A3) Validation screen (AID 2061312); further: potency means the concentration at half of the fitted maximal effect; nearly all actives have a fitted effect of over 45% in size

Measured: Potency

COc1cc(/C=C/C(=O)OC[C@H]2O[C@H](O[C@]3(CO)O[C@H](CO)[C@@H](O)[C@@H]3O)[C@H](O)[C@@H](O)[C@@H]2O)cc(OC)c1O
inactive: [1] | [2] | [3] | [4] | [5]

COc1ccc(C2Nc3ccccc3C(=O)N2Cc2ccc(C(C)(C)C)cc2)cc1COc1ccc(NC(C)=O)cc1 (stereo not given)
inactive: [3] | [6]
active: [1] 1.58 µM | [2] 3.57 µM

CC1CC(O)CC(C)(C)C1(O)CCO (stereo not given)
inactive: [1] | [2] | [3] | [4] | [5]

O=[N+]([O-])c1ccccc1CSc1nc2ncc(Br)cc2[nH]1
inactive: [1] | [2] | [3] | [4] | [6]
active: [5] 12.7 µM

Cc1nnc(-c2cnn(C)c2N)n1CCc1ccccc1
inactive: [1] | [2] | [3] | [4] | [6] | [5]

COc1ccc(C(=O)N(Cc2ccccc2)Cc2ccc(OC)c(COc3ccc(NC(C)=O)cc3)c2)c(O)c1
inactive: [1] | [2] | [3] | [6]

COc1ccc(C2Nc3ccccc3C(=O)N2Cc2ccccc2)cc1COc1ccc(Cl)cc1 (stereo not given)
inactive: [1] | [3] | [6]
active: [2] 5.65 µM

O=C(Nc1ccc2ccccc2c1)Nc1nnc(Br)s1
active: [1] 7.94 µM | [2] 15.8 µM
inactive: [3] | [6]

Cc1cc(F)ccc1[C@H]1C[C@@H](N2CCN3C(=O)CC[C@H]3C2)CCN1C(=O)N(C)[C@H](C)c1cc(C(F)(F)F)cc(C(F)(F)F)c1
inactive: [1] | [2] | [7] | [4] | [6] | [5]
active: [8] 7.94 µM

S=C(Nc1cc(Cl)ccn1)N1CCN(c2ccc(Cl)c(Cl)c2)CC1
inactive: [6]
active: [1] 5.62 µM | [2] 6.31 µM | [3] 3.98 µM | [5] 4 µM

Cc1ccc(CNc2ccc(N3CCN(C)CC3)cc2)cc1
inactive: [1] | [2] | [3] | [6] | [5]
